Bioassay records as filed in PubChem.
PHOSPHO1 block = PubChem AID 1565 | 290,000 compounds, 1.1% hits | inhibition, % at 13.3 µM | Phosphoethanolamine/phosphocholine phosphatase (Homo sapiens), Q8TCT1 | recombinant PHOSPHO1, absorbance phosphatase assay; in the data active = inhibition above about 60%
TMEM16A inh = TMEM16A chloride channel inhibitors, primary screen, cell-based, HTS; 310,000 compounds, 1.2% hits; HEK293 TMEM16A/YFP iodide influx fluorescence, ionomycin; Anoctamin-1 (Mus musculus), Q8BHY3; normalized B-score (activity score, 25-100; higher = stronger inhibition) at 10 µM;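 active = ratio plate-corrected score three or more library SD toward inhibition, starting fluorescence score within five deviations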;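 note: score derived from kinetic fluorescence span divided by baseline fluorescence per well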
HDAC3 inhib = HDAC3 deacetylase inhibitors, primary screen, biochemical, fluorescence, cell-free homogeneous; 320,000 compounds, 0.15% hits; recombinant HDAC3, fluorogenic peptide/trypsin coupled; AID 2718, 2010; inhibition, % at 8.3 µM; in the data active = inhibition above about 26%, passing the limit was not always enough
Target sequence (O15379 whole entry, looked up): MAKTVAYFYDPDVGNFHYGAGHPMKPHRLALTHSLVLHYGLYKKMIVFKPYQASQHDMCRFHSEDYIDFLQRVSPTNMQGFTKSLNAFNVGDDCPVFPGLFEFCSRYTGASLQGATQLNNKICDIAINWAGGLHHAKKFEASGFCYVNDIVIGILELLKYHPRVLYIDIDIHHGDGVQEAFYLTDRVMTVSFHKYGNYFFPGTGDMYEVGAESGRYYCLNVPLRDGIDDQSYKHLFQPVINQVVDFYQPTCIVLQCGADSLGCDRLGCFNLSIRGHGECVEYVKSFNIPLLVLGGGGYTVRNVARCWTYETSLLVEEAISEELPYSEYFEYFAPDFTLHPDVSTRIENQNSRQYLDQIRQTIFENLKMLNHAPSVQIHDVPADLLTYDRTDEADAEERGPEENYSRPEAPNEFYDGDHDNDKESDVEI
CHT block = inhibitors of human choline transporter CHT; High affinity choline transporter 1 (Homo sapiens), Q9GZV3; CHT-expressing cells, membrane potential dye, choline response; stronger effect = lower value; B-score at 10 µM; 310,000 compounds, 0.86% hits; AID 488975, 2010;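 active = B-score over 3 SD under the library average, and starting fluorescence ratio not unusually high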;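 note: choline stimulus applied at its EC90 after an EC20 pre-addition; B-score computed on integrated fluorescence ratio after choline addition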
TMEM16A act = TMEM16A chloride channel activators or potentiators, primary screen, cell-based, HTS; Anoctamin-1 (Mus musculus), Q8BHY3; HEK293 TMEM16A/YFP-H148Q/I152L, iodide quench fluorescence; stronger effect = lower value; B-score at 10 µM; 340,000 compounds, 0.3% hits; AID 623877, 2012;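 active = fluorescence-ratio B-score plate-corrected deviation score at least 3 library SD below zero, with starting fluorescence score within 5 deviations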;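 note: channel opened by trigger with iodide after compound preincubation; score built on the fluorescence ratio of max minus min over baseline; more negative score means more quench and so TMEM16A activation or potentiation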
CHT PAM = CHT positive allosteric modulators, primary screen, cell-based, membrane potential dye, choline EC20 | CHT-expressing cells; stronger effect = higher value; LV-AA mutant CHT in HEK293 cells | B-score at 10 µM | 310,000 compounds, 0.49% hits | AID 488977, 2010;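 active = initial fluorescence not abnormally high and integrated response B-score, plate-corrected, over 3 SD above library mean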
* hit, by the source's call. Hits are enriched below; roughly 3.2% of the tested compounds scored in any of these assays.

For Cc1c(CCOC(=O)CC23CC4CC(CC(C)(C4)C2)C3)sc[n+]1CC(=O)c1ccccc1 the results were PHOSPHO1 block 36, TMEM16A inh 100*, CHT block inactive, TMEM16A act inactive and CHT PAM inactive.
For O=C(Nc1ccc(Oc2ccc(Cl)cc2)cc1)c1ncn[nH]1 the results were PHOSPHO1 block -4, TMEM16A inh inactive, HDAC3 inhib 0, CHT block inactive, TMEM16A act inactive and CHT PAM inactive.
Cc1cccc(C(=O)n2c(=S)nc3ccccn32)c1 was read as PHOSPHO1 block 85*, TMEM16A inh inactive, HDAC3 inhib 6, CHT block inactive, TMEM16A act inactive and CHT PAM inactive.
Screening CCOC(=O)CN1C(=O)S/C(=C/c2ccc(N3CCCCC3)o2)C1=O returned PHOSPHO1 block 101*, TMEM16A inh inactive, HDAC3 inhib 5, CHT block inactive, TMEM16A act inactive and CHT PAM inactive.
Cc1nn(CCc2nn[nH]n2)c2nc(-c3ccc(Br)cc3)cc(C(F)(F)F)c12 was read as PHOSPHO1 block 32, TMEM16A inh 100*, HDAC3 inhib -2, CHT block inactive, TMEM16A act inactive and CHT PAM inactive.
O=C(NCc1cccc(Cl)c1)C1CCN(S(=O)(=O)c2ccc(F)cc2)CC1 was read as PHOSPHO1 block 24, TMEM16A inh inactive, HDAC3 inhib 1, CHT block inactive, TMEM16A act inactive and CHT PAM inactive.
Nc1ccccc1NC(=O)NC(=O)c1ccccc1 was read as PHOSPHO1 block 20, TMEM16A inh inactive, HDAC3 inhib 41*, CHT block inactive, TMEM16A act inactive and CHT PAM inactive.
For Cc1cc(N=Nc2ccc(Cl)cc2)cc(CN2CCOCC2)c1O the results were PHOSPHO1 block 33, TMEM16A inh inactive, HDAC3 inhib 7, CHT block inactive, TMEM16A act inactive and CHT PAM inactive.
For COCCCNC(=S)N(CCO)Cc1cc2cc3c(cc2[nH]c1=O)OCCO3 the results were PHOSPHO1 block 41, TMEM16A inh inactive, HDAC3 inhib -6, CHT block inactive, TMEM16A act inactive and CHT PAM inactive.
For Clc1nc(Nc2ccc(N3CCOCC3)cc2)c2ccccc2n1 the results were PHOSPHO1 block 23, TMEM16A inh inactive, HDAC3 inhib 3, CHT block inactive, TMEM16A act inactive and CHT PAM inactive.
`COc1ccc(-c2nc(CS(=O)CC(=O)NC3CCCCCC3)c(C)o2)cc1` (stereo not drawn) gave PHOSPHO1 block 65*, TMEM16A inh inactive, HDAC3 inhib 12, CHT block inactive, TMEM16A act inactive and CHT PAM inactive.
`COC(=O)C(NNc1ccccc1)(NC(=O)c1cccc(F)c1)C(F)(F)F` (stereo not drawn) gave PHOSPHO1 block 99*, TMEM16A inh inactive, HDAC3 inhib -8, CHT block inactive, TMEM16A act inactive and CHT PAM inactive.
`CCOC(=O)CN1NC2(CCC(C)CC2)NC1=S` (stereo not drawn) gave PHOSPHO1 block 95*, TMEM16A inh inactive, HDAC3 inhib 3, CHT block inactive, TMEM16A act inactive and CHT PAM inactive.
For O=C(O)c1cc(-n2nnnc2SCc2ccc([N+](=O)[O-])cc2)ccc1Cl the results were PHOSPHO1 block 24, TMEM16A inh inactive, HDAC3 inhib 7, CHT block inactive, TMEM16A act inactive and CHT PAM inactive.
Screening OCCNc1ncnc2c1c(-c1ccccc1)c(-c1ccccc1)n2Cc1ccco1 returned PHOSPHO1 block 12, TMEM16A inh inactive, HDAC3 inhib -22, CHT block inactive, TMEM16A act inactive and CHT PAM inactive.
`CC(C)C[C@@]12C(=O)N(c3cccc(Br)c3)C(=O)N1[C@H](c1ccc(F)cc1)[C@@H]1C(=O)N(C3CCCCC3)C(=O)[C@@H]12` gave TMEM16A inh inactive, HDAC3 inhib 4, CHT block inactive, TMEM16A act -7.6* and CHT PAM inactive.
Screening COc1ccc(CCNC(=O)COC(=O)C2CC2C)cc1OC (stereo not drawn) returned HDAC3 inhib 5 and TMEM16A act -42*.
Screening CC(C)N(C)C(=O)c1ccc(OC2CCN(CCc3ccccc3)CC2)cc1 returned PHOSPHO1 block 27, TMEM16A inh inactive, CHT block inactive, TMEM16A act inactive and CHT PAM inactive.
O=C(COC(=O)c1cc(S(=O)(=O)Nc2ccccc2Cl)ccc1O)Nc1nc2ccccc2s1 was read as PHOSPHO1 block 20 and TMEM16A act -42*.
For Cc1ccc(S(=O)(=O)c2cc(N3CCOCC3)nc(-c3ccccc3)n2)cc1 the results were PHOSPHO1 block 12, TMEM16A inh inactive, HDAC3 inhib -2, CHT block inactive, TMEM16A act inactive and CHT PAM inactive.
C=C1C[C@H]2[C@@H]3C=C(C)C4=CC(=O)CC[C@]4(C)[C@H]3CC[C@]2(C)[C@@]1(OC(C)=O)C(C)=O was read as TMEM16A inh 100*, HDAC3 inhib 2, CHT block inactive, TMEM16A act inactive and CHT PAM inactive.
`Cc1ccc(C(=O)OCC(=O)NC(=O)c2cccn2C)cc1` gave PHOSPHO1 block 0, TMEM16A inh inactive, HDAC3 inhib 14, CHT block inactive, TMEM16A act inactive and CHT PAM inactive.
Screening COC(=O)c1[nH]c2ccccc2c1NC(=O)CCN1CCSCC1 returned PHOSPHO1 block 8, TMEM16A inh inactive, HDAC3 inhib -5, CHT block inactive, TMEM16A act inactive and CHT PAM inactive.
Screening O=C(OCc1nnc(-c2ccccc2)o1)c1ccc([N+](=O)[O-])o1 returned TMEM16A inh inactive, HDAC3 inhib 0, CHT block inactive, TMEM16A act inactive and CHT PAM inactive.
`S=c1[nH]nc(-c2ccc(Cl)cc2Cl)n1Cc1ccccc1` gave PHOSPHO1 block 60*, TMEM16A inh inactive, HDAC3 inhib 5, CHT block inactive, TMEM16A act inactive and CHT PAM inactive.
For Cc1ccc(-n2c(-c3c(-c4ccccc4)noc3C)n[nH]c2=S)cc1 the results were PHOSPHO1 block 85*, TMEM16A inh inactive, HDAC3 inhib 1, CHT block inactive, TMEM16A act inactive and CHT PAM inactive.
COc1ccc(N2CCOCC2)c(NC(=O)c2ccc(Br)o2)c1 was read as PHOSPHO1 block 19, TMEM16A inh inactive, HDAC3 inhib 1, CHT block inactive, TMEM16A act inactive and CHT PAM inactive.
